From PubChem
The list is not random: actives were taken first. Their share in the collection is about 12%.
G9a inh: blocks human histone lysine methyltransferase G9a; Q96KQ7; G9a H3K9 monomethylation, AlphaScreen, 2 h; Potency, µM (series often up to 102 µM), hits mostly inhibitors; 8.8% of 350,000 active; note: nearly all actives have a fitted effect of over 75% in size
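Using a bead-based AlphaScreen, monomethylated H3K9 product from 2 h room-temperature reactions (G9a 20 nM, peptide 500 nM, SAM 20 uM) was detected with 0.5 ug/mL rabbit anti-H3K9me1 antibody.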
Sfp PPTase inh: inhibitors of Bacillus subtilis Sfp phosphopantetheinyl transferase; Q9F4F7; AID 1490; Potency, µM, actives largely listed as inhibitors; 3.5% of 310,000 active; Biochemical Sfp PPTase activity, qHTS;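 note: the enzyme is Sfp with the accession as filed and its product quenches rhodamine fluorescence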
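With Hepes-Na pH 7.6 buffer containing 10 mM MgCl2, Sfp (15 nM) modified BHQ-2-YbbR (12.5 uM) using rhodamine-CoA (5 uM). Two reads 30 minutes apart at 525/598 nm yielded each well's rate.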
JMJD2A Tudor inh: JMJD2A Tudor domain (human) inhibition; O75164; AlphaScreen JMJD2A-Tudor / H3K4me3 peptide binding; Potency, µM (doses to about 114 µM), most hits filed as inhibitors; 4.4% of 390,000 active; note: nearly all actives have a fitted effect of over 50% in size
BAZ2B block: blocks human BAZ2B; Q9UIF8; AlphaScreen BAZ2B-H3K14Ac peptide displacement; Potency, µM (titrated, usually from 114 µM), usual class: inhibitors; 4.4% of 360,000 active; AID 504333; note: nearly all actives have a fitted effect of over 60% in size
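AlphaScreen luminescence quantifies BAZ2B engagement of H3K14Ac peptide; the protein and biotinylated peptide are both at 50 nM final, buffer PBS pH 7.4 with 0.01% Tween-20, all steps at room temperature.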
HP1b chromo inh: blocks HP1-beta chromodomain binding to methylated histone tails; P83916; AlphaScreen HP1-beta / biotin-H3K9me3 peptide binding; Potency, µM (titrated, usually from 114 µM), actives largely listed as inhibitors; 0.56% of 390,000 active; AID 540317; note: nearly all actives have a fitted effect of over 70% in size
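HP1-beta protein (50 nM final) preincubated 30 min at room temperature with biotinylated H3(1-18)K9me3 peptide (50 nM) in PBS pH 7.4, 0.01% Tween-20, then compound added for 30 min. AlphaScreen streptavidin donor/nickel chelate acceptor beads (10 ug/mL final), 30 min dark, luminescence read.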
A number is an active result; i = inactive; ? = inconclusive; nt = no result given; [ ] = dose if it differs, or a comment. Calls come from the whole dose curve; as a rule, active = well fitted curve in the direction sought with a large enough effect; inconclusive = small, poorly fitted or top-dose-only effect, or another doubt; inactive = no such curve, though single readings can be large; an effect the other way counts as inactive or inconclusive.

SMILES	G9a inh	Sfp PPTase inh	JMJD2A Tudor inh	BAZ2B block	HP1b chromo inh
Cc1[nH]c2ccccc2c1C1N2CC3(C)CN1CC(C)(C2)C3=O (centres undefined)	i	nt	i	i	i
C=CCc1ccc(OCCOCCN(C)C)c(OC)c1	4µM	i	1.6µM	?	?
CSC1=NCCN1C(=O)c1ccc(Br)o1	i	i	i	i	i
C=CCN(Cc1cccs1)C(=O)CN1CCN(S(=O)(=O)c2ccc3c(c2)OCCCO3)CC1	i[2.33 µM]	nt	i	i	i
CCCc1ccc(OC(C)C(=O)Nc2sc3c(c2C(=O)OC)CCCCC3)cc1 (centres undefined)	7.94µM	nt	i	i	?
CCCCn1c(N)c(N(CC(C)C)C(=O)C2CC(=O)N(c3ccccc3C(C)CC)C2)c(=O)[nH]c1=O (centres undefined)	79µM	nt	i	i	i
CCN(C(=O)Cc1cccs1)c1nnc(-c2cccnc2)s1	2.8µM	i	i	?	i
CCC1CCC2(CC1)NC(=O)N(CC(=O)Nc1cccc(S(=O)(=O)N(C)c3ccccc3)c1)C2=O (centres undefined)	5.6µM	nt	i	i	i
S=C(Nc1ccccc1)N1CCC(C2CCN(C(=S)Nc3ccccc3)CC2)CC1	nt	i	i	i	i
CC(=O)Nc1ccc(CN2CCN(Cc3ccc(C)cc3)C(CCO)C2)cc1 (centres undefined)	nt	i	i	i	i
COc1ccc([C@@H]2C=C(C(=O)O)O[C@H](OCCCCO)C2)cc1	i[12.7 µM]	i	?	79µM	i
NC(=O)CN(C/C=C/c1ccccc1)C/C=C/c1ccccc1	nt	i	20µM	?	?
COc1cc(CNCCc2c[nH]c3ccccc23)ccc1OCc1ccccc1F	i[0.501 µM]	?	39.8µM	35.5µM	?
COCCCN(C(=O)C(C)Oc1ccc(Br)cc1)c1c(N)n(Cc2ccccc2)c(=O)[nH]c1=O (centres undefined)	?	nt	i	i	i
COc1ccc(-c2nn(-c3ccccc3)cc2/C=C2/SC(=S)N(CCC(=O)O)C2=O)c(C)c1	40µM	i	25µM	50µM	?
CCSc1nsc(SCC)c1C(N)=O	?	i	i	i	i
O=C(CCc1nnc(C2CCCCC2)o1)NCc1ccc(F)c(F)c1	nt	i	i	i	i
CCCCN(CCCC)S(=O)(=O)c1ccc(NC(=O)c2ccc([N+](=O)[O-])cc2Cl)cc1	i	i	i	?	i
CN(C)c1ccc(NC(=O)c2cnsn2)cc1	50µM	i	?	i	i
CCN1CCN(C(=S)Nc2cccc(C(F)(F)F)c2)CC1	?	i	i	i	i
COc1cc(CNCCO)cc(Br)c1OCc1ccccc1	i	i	i	i	i
COc1ccc(NS(=O)(=O)c2cc(N)ccc2N2CCCC2)cc1	nt	nt	56µM	nt	?
C[C@H](NC(=O)c1nc[nH]c1C(=O)NCC(=O)OCc1ccccc1)C(=O)OCc1ccccc1	nt	i	i	i	i
COc1ccc(C(=O)N2CCC(C(=O)N3CCN(Cc4ccccc4)CC3)CC2)cc1	i	i	i	i	i
CN(c1ccccc1)S(=O)(=O)c1cccc(NC(=O)CN2CCc3ccccc3C2)c1	i	i	i	nt	i
SMILES	G9a inh	Sfp PPTase inh	JMJD2A Tudor inh	BAZ2B block	HP1b chromo inh
Fc1ccc(OCCCCCN2CCCC2)cc1	i	i	i	i	i
S=C(NCCCN1CCOCC1)Nc1ccc(-c2nc3ccccc3[nH]2)cc1	32µM	35µM	i	nt	i
COc1ccccc1N1CCN(C2CCN(C(=O)COc3cccc(C)c3)CC2)CC1	8.9µM	i	5.6µM	79µM	?
Cn1cccc1Cc1nnc(SCC(=O)Nc2nccs2)n1C	?	i	i	i	i
O=C(NC1CC1)c1cc(OCC(F)(F)F)ccc1OCC(F)(F)F	i	i	i	i	i
Cc1ccc(S(=O)(=O)Nc2c(C)cc([N+](=O)[O-])cc2C)cc1	nt	nt	i	nt	i
CCc1ccc(/C=C2/SC(=S)N(CC(=O)Nc3nc4ccccc4s3)C2=O)cc1	i[0.501 µM]	i	?	?	?
C(=NN=C1c2ccccc2-c2ccccc21)c1ccc2c(c1)OCO2	nt	nt	20µM	nt	50µM
CCCCn1c(N)c(N(CCOC)C(=O)C2CC(=O)N(Cc3ccc(C)cc3)C2)c(=O)[nH]c1=O (centres undefined)	50µM	nt	i	i	i
CCC(NC(=O)Nc1cc(Cl)ccc1OC)c1c(-n2cccc2)sc2c1CCN(C)C2 (centres undefined)	16µM	nt	?	?	?
CC(=O)NS(=O)(=O)c1ccc2sc(C)nc2c1	i	79.4µM	i	i	i
O=C(c1ccc2c3c(cccc13)CC2)C1CCCN(C(=O)c2ccc(=O)[nH]c2)C1 (centres undefined)	nt	50µM	?	?	i
O=C(NC(=S)Nc1ccc(N2CCCC2)cc1)c1ccc(F)cc1	?	i	?	11µM	i
CCOC(=O)c1[nH]c2ccc(OC)cc2c1NC(C)=O	i	i	i	i	i
COc1ccc(NS(=O)(=O)c2ccc3oc(SCc4ccc(F)cc4)nc3c2)cc1	79µM	i	i	i	i
Cc1nnc(NC(=O)C2CCN(S(=O)(=O)c3ccc(F)c(F)c3)CC2)o1	nt	nt	50µM	nt	i
O=C(Nc1ccccc1F)c1ccc(CSc2ncccn2)cc1	?	i	i	i	i
COc1ccc(NC(=O)c2cc3cccc(OC)c3oc2=Nc2ccc(C(=O)O)cc2)cc1OC	39.8µM	i	i	i	i
CCCCNc1ccc2c(c1)C1CC2CCN1C(=O)OCc1ccccc1 (centres undefined)	nt	nt	25µM	nt	i
O=C(c1cccs1)N1N=C(c2ccc(O)cc2)CC1c1ccccc1 (centres undefined)	i	18µM	i	i	i
CC(=O)OC1(C(F)(F)F)Oc2ccccc2NC1=O (centres undefined)	i	i	i	i	i
COc1cccc(NC(=O)CSc2cc(C)[nH]c(=O)n2)c1	i	nt	i	i	i
COc1ccc(S(=O)(=O)N2CCC(C(=O)NCC3CCCO3)CC2)cc1C (centres undefined)	i	i	i	i	i
Clc1ccc(CSc2nnc(CNc3cccc(Cl)c3)o2)cc1	i	i	i	i	i
COc1ccccc1NC(CC(=O)c1ccccc1)C(=O)OCC(=O)c1ccc(F)cc1 (centres undefined)	?	?	i	i	i
SMILES	G9a inh	Sfp PPTase inh	JMJD2A Tudor inh	BAZ2B block	HP1b chromo inh
COC(=O)c1ccc(/C=N/Nc2nc(-c3ccc(Cl)cc3Cl)cs2)cc1	50.1µM	i	nt	i	nt
CCOC(=O)c1c(NC(=S)Nc2ccc(Cl)cc2)sc(C)c1C	?	i	i	i	i
CCc1nnc(NC(=O)CSc2ccc(-c3ccc(-n4cccn4)cc3)nn2)s1	10µM	nt	i	i	i
O=C(COc1ccc(S(=O)(=O)N2CCOCC2)cc1Cl)NC1CC1	i	i	i	i	i
Cc1ccccc1CSCC(=O)NC(=O)NCc1ccco1	44.7µM	i	44.7µM	i	?
CC(=O)N1CCN(c2ccc(NCc3ccco3)cc2)CC1	i[0.501 µM]	nt	i	?	i
COc1ccc(Br)cc1CN1C(=O)NC2(CCCCCC2)C1=O	i	i	i	i	i
Cc1[nH]c2ccccc2c1C(c1ccncc1)N1CCN(c2ccccn2)CC1 (centres undefined)	22µM	?	i	?	?
Cc1cc(/C=C2\SC(=S)NC2=O)c(C)n1C1CC1	?	i	45µM	45µM	i
